In ChEMBL document CHEMBL1961873, “Compounds: GSK PKIS; Assays: Nanosyn kinase panel” (2012):

How the values were obtained:
[1] = target: T1, Inhibitor of nuclear factor kappa-B kinase subunit epsilon (Homo sapiens) (UniProt Q14164); settings: at 1 µM;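 further: reported values are averaged percent inhibition figures against human IKKε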
T1 sequence (whole entry): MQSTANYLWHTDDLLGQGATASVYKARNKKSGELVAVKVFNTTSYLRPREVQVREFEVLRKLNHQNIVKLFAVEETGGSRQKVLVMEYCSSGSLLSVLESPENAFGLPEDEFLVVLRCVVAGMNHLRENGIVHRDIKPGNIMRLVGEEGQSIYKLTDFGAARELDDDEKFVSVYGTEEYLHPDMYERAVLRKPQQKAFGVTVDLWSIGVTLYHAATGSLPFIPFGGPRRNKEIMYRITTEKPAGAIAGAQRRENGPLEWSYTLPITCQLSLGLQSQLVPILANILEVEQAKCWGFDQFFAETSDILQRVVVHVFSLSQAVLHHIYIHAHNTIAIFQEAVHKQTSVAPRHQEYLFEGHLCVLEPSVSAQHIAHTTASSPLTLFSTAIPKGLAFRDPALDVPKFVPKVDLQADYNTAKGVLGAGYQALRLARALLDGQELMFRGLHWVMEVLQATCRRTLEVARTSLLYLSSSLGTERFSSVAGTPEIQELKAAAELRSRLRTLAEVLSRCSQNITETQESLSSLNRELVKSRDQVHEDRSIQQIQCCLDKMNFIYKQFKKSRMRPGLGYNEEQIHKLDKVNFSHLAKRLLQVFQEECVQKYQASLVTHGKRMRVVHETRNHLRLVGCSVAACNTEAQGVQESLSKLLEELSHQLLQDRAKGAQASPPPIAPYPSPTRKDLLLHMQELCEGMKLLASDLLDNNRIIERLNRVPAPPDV

[2] = target: T2, Serine/threonine-protein kinase Nek1 (Homo sapiens) (UniProt Q96PY6); settings: at 0.1 µM
T2 sequence (whole entry): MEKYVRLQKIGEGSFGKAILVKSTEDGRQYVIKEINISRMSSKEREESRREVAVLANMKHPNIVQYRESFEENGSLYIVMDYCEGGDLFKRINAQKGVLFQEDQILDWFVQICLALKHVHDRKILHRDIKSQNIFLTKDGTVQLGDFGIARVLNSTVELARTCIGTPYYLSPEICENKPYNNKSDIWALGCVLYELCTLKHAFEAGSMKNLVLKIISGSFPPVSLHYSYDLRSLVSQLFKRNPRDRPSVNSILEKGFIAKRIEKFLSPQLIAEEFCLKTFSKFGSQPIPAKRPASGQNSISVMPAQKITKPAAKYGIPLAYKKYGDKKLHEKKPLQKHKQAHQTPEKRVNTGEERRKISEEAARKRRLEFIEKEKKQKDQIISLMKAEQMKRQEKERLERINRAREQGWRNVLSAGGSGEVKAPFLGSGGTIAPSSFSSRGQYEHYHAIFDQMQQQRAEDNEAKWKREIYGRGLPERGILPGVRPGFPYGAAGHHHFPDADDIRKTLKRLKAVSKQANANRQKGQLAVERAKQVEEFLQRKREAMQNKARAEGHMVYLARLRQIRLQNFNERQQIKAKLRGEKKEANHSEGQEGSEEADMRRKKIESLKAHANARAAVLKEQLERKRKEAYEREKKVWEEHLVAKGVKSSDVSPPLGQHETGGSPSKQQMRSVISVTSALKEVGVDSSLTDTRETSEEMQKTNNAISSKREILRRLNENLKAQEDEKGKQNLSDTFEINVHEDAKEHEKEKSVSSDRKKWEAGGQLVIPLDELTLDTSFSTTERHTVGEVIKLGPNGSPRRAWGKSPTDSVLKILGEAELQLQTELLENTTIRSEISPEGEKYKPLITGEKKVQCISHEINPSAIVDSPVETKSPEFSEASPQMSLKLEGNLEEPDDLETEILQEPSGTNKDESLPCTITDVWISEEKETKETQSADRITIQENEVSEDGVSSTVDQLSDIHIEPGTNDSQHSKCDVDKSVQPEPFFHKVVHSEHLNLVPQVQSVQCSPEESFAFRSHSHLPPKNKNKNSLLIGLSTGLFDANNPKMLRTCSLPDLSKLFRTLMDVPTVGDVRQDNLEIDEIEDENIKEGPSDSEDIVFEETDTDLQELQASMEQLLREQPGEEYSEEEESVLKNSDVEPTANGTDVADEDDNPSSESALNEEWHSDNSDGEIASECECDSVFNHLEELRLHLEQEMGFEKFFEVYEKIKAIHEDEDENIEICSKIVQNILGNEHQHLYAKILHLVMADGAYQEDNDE

[3] = target: T2, Serine/threonine-protein kinase Nek1 (Homo sapiens); settings: at 1 µM
[4] = target: T3, Serine/threonine-protein kinase Nek2 (Homo sapiens) (UniProt P51955); settings: at 0.1 µM
T3 sequence (whole entry): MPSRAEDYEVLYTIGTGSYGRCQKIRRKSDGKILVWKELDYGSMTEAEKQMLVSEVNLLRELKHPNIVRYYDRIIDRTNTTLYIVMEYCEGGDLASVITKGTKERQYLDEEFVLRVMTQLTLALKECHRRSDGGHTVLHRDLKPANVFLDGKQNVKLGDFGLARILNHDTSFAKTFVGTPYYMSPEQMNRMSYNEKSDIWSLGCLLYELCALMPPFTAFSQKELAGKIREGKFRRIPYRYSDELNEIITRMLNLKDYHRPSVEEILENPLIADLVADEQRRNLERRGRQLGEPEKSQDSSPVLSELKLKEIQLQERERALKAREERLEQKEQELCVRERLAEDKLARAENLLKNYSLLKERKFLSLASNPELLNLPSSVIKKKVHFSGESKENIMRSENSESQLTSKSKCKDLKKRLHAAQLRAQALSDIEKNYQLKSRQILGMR

[5] = target: T3, Serine/threonine-protein kinase Nek2 (Homo sapiens); settings: at 1 µM
[6] = target: Serine/threonine-protein kinase Nek6 (Homo sapiens) (UniProt Q9HC98); settings: at 0.1 µM
Chain of Serine/threonine-protein kinase Nek6 (Homo sapiens) (Q9HC98 whole entry): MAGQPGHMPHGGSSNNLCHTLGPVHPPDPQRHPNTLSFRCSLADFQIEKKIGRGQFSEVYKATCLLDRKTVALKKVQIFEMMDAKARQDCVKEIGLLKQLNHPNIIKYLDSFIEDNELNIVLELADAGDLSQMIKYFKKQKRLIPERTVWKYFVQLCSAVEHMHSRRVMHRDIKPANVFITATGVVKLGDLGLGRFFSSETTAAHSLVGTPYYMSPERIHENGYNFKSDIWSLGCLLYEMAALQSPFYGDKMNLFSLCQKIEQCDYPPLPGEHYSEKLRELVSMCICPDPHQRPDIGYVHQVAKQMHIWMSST

[7] = target: Serine/threonine-protein kinase Nek6 (Homo sapiens) (UniProt Q9HC98); settings: at 1 µM
[8] = target: Serine/threonine-protein kinase Nek7 (Homo sapiens) (UniProt Q8TDX7); settings: at 0.1 µM
Chain of Serine/threonine-protein kinase Nek7 (Homo sapiens) (Q8TDX7 whole entry, looked up): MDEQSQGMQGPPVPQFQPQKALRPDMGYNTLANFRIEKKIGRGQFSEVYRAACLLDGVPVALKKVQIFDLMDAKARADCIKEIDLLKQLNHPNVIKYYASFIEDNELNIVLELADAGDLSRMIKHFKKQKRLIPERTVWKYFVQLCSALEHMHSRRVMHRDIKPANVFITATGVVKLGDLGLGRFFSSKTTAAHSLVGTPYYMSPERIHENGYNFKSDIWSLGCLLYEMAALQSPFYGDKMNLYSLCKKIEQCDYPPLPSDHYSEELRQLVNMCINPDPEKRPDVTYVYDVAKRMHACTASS

[9] = target: Serine/threonine-protein kinase Nek7 (Homo sapiens) (UniProt Q8TDX7); settings: at 1 µM
[10] = target: T4, Serine/threonine-protein kinase Nek9 (Homo sapiens) (UniProt Q8TD19); settings: at 0.1 µM;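 further: reported value is the mean percent inhibition of NEK9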
T4 sequence (whole entry): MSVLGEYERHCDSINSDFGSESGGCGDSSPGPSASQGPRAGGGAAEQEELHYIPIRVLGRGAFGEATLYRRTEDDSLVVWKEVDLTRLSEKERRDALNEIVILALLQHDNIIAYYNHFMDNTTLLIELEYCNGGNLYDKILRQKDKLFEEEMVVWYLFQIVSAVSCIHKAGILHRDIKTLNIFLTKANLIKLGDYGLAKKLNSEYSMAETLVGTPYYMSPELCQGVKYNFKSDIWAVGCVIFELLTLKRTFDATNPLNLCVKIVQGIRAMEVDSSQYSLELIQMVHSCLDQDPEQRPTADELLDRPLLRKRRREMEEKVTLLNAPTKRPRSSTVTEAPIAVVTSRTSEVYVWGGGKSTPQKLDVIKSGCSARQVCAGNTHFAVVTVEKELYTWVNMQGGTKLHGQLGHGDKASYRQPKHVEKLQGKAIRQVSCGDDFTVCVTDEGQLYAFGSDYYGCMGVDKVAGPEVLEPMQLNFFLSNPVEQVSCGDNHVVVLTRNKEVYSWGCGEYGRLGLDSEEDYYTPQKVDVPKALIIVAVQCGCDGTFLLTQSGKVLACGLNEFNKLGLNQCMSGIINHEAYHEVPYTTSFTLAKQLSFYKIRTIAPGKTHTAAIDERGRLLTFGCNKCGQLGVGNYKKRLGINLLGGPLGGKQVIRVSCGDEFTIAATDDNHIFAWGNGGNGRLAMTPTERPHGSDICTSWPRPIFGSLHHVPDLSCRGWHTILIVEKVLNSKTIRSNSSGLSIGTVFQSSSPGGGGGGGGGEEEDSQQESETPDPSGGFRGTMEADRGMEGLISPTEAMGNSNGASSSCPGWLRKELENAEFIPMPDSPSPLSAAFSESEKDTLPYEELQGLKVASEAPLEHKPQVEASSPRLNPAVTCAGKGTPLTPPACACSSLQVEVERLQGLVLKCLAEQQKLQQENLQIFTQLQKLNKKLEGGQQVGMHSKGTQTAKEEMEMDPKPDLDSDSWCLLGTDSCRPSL

## CN(C)CCCn1c(-c2nonc2N)nc2cnccc21
[1]
  inhibition: 4.6%
[2]
  inhibition: 2.29%
[3]
  inhibition: 2.28%
[4]
  inhibition: 5.09%
[5]
  inhibition: 5.23%
[6]
  inhibition: 0.8%
[7]
  inhibition: 5.07%
[8]
  inhibition: 6.28%
[9]
  inhibition: 1.98%
[10]
  inhibition: 8.39%
